Inconclusive results are not listed. Active and inactive are the calls of the source. Rule for the calls: active = hit-call score of the fitted dose curve at least 0.9, where 1 is the maximum; inconclusive = response in the unintended direction; inactive = score below 0.9.
Columns and labels:
[1] = TOX21_p53_BLA_p2_viability: Viability Assessment in the Tox21 HCT-116 p53 Agonism Beta-lactamase Assay, Phase 2 (AID 2283591);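 note: compound exposure lasted 16 h at 37 °C; actives lower the ATP signal meaning cytotoxicity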
In short: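 Cytotoxicity readout: CellTiter-Glo ATP luminescence, 30 min at room temperature, after the beta-lactamase read. Cells were HCT116 exposed 16 h at 37C to compounds pin-transferred at 217-fold dilution from DMSO stocks.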

[2] = biological target: Cellular tumor antigen p53 (Homo sapiens) (UniProt P04637); assay: TOX21_p53_BLA_p2_ratio: Tox21 HCT-116 p53 Agonism Beta-lactamase Assay, Ratio, Phase 2 (AID 2283592)
Sequence of Cellular tumor antigen p53 (Homo sapiens) (P04637 whole entry, looked up): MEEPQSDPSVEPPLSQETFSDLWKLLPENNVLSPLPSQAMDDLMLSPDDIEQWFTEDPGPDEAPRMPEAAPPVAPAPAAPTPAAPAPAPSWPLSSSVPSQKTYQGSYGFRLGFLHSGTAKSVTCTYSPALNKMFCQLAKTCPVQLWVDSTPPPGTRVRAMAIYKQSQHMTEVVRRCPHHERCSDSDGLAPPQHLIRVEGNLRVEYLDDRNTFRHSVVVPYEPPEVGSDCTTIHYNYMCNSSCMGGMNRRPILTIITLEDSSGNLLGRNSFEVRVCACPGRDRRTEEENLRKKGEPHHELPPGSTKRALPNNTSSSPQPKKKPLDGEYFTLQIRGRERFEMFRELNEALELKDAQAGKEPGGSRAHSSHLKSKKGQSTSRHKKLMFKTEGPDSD
In short: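 Plated HCT116 p53-bla cells (4000/well) received compound after 5 h, then 16 h at 37C/5% CO2. CCF4-AM added, 2 h RT. Ratio of 460 to 530 nm emission taken as the p53 reporter signal.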

[3] = TOX21_p53_BLA_p3_viability: Viability Assessment in the Tox21 HCT-116 p53 Agonism Beta-lactamase Assay, Phase 3 (AID 2283593);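 note: cells exposed to compound for 16 h before reading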
In short: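 Cellular ATP was quantified by CellTiter-Glo luminescence, read after 30 min at room temperature. Beforehand, HCT116 cells (4000/well) received compound 5 h post-seeding, 217-fold diluted from DMSO, then incubated 16 h at 37C.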

[4] = biological target: Cellular tumor antigen p53 (Homo sapiens) (UniProt P04637); assay: TOX21_p53_BLA_p3_ratio: Tox21 HCT-116 p53 Agonism Beta-lactamase Assay, Ratio, Phase 3 (AID 2283596)
In short: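 Cells were seeded at 4000/well, rested 5 h at 37C, then dosed with DMSO compound solutions (217-fold dilution) for 16 h. CCF4-AM substrate was loaded for 2 h at room temperature, and the 460/530 nm emission ratio was fitted for gain of signal versus DMSO.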

[5] = TOX21_p53_BLA_p4_viability: Viability Assessment in the Tox21 HCT-116 p53 Agonism Beta-lactamase Assay, Phase 4 (AID 2283597);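 note: hits lower the luminescence signal meaning cytotoxicity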
In short: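 Readout: ATP luminescence (CellTiter-Glo), measured 30 min after reagent addition at RT. The reagent followed a 2 h CCF4-AM incubation, and the cells had been exposed to compound for 16 h at 37C.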

[6] = biological target: Cellular tumor antigen p53 (Homo sapiens) (UniProt P04637); assay: TOX21_p53_BLA_p5_ratio: Tox21 HCT-116 p53 Agonism Beta-lactamase Assay, Ratio, Phase 5 (AID 2283599)
In short: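 Beta-lactamase reporter ratio (blue 460 nm over green 530 nm, 405 nm excitation) after 2 h CCF4-AM loading, in HCT-116 cells exposed 16 h at 37 C to compounds pinned at 217-fold dilution. Increases relative to DMSO baseline scored.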

[7] = TOX21_p53_BLA_p5_viability: Viability Assessment in the Tox21 HCT-116 p53 Agonism Beta-lactamase Assay, Phase 5 (AID 2283600)
In short: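 Workflow: seed 4000 cells per well, wait 5 h, add compounds (DMSO, 217-fold dilution), incubate 16 h, load CCF4-AM 2 h, add CellTiter-Glo, read luminescence after 30 min.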

[8] = biological target: Cellular tumor antigen p53 (Homo sapiens) (UniProt P04637); assay: TOX21_p53_BLA_p4_ratio: Tox21 HCT-116 p53 Agonism Beta-lactamase Assay, Ratio, Phase 4 (AID 2283601)
In short: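 Signal is the blue/green (460nm/530nm) ratio of cleaved versus uncleaved CCF4-AM substrate, read after 2 h substrate loading. Cells were HCT116 carrying the p53-responsive beta-lactamase reporter, dosed 16 h at 37C, 5% CO2; CellTiter-Glo measured in parallel.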

Row | Structure (SMILES) | AC50 [1] | AC50 [2] | outcome [3] | AC50 [4] | AC50 [5] | AC50 [6] | AC50 [7] | AC50 [8] | outcome [1] | outcome [2] | outcome [4] | outcome [5] | outcome [6] | outcome [7] | outcome [8] | AC50 [3]
1 | O=C(Nc1ccc(Cl)cc1)Nc1ccc(Cl)c(C(F)(F)F)c1 | 32.8 µM (active) | 5.23 µM (active) | inactive | 11.2 µM (active) | 33.1 µM (active) | 19.5 µM (active) | 39.6 µM (active) | 6.95 µM (active) | – | – | – | – | – | – | – | –
2 | O=S(=O)(O)Oc1ccc(C(c2ccc(OS(=O)(=O)O)cc2)c2ccccn2)cc1 | – | – | inactive | – | – | – | – | – | inactive | inactive | inactive | inactive | inactive | inactive | inactive | –
3 | Cn1cnc2c(F)c(Nc3ccc(Br)cc3Cl)c(C(=O)NOCCO)cc21 | – | – | inactive | – | – | – | – | – | inactive | inactive | inactive | inactive | inactive | inactive | inactive | –
4 | CON=C(C(=O)N[C@@H]1C(=O)N2C(C(=O)O)=C(COC(N)=O)CS[C@H]12)c1ccco1 | – | – | inactive | – | – | – | – | – | inactive | inactive | inactive | inactive | inactive | inactive | inactive | –
5 | NC(N)=NCC1COc2ccccc2O1 (stereo not drawn) | – | – | inactive | – | – | – | – | – | inactive | inactive | inactive | inactive | inactive | inactive | inactive | –
6 | COc1cc(C=C2CCCC(=Cc3ccc(O)c(OC)c3)C2=O)ccc1O | 15.2 µM (active) | – | – | – | 27.8 µM (active) | 11.5 µM (active) | 17 µM (active) | – | – | inactive | inactive | – | – | – | inactive | 15.5 µM (active)
7 | CC(=O)Oc1ccc(C2(c3ccc(OC(C)=O)cc3)Oc3ccccc3NC2=O)cc1 | – | 2.17 µM (active) | inactive | – | – | 6.63 µM (active) | – | – | inactive | – | inactive | inactive | – | inactive | inactive | –
8 | NC1(c2ccc(-c3nc4ccn5c(=O)[nH]nc5c4cc3-c3ccccc3)cc2)CCC1 | – | – | inactive | – | 8.62 µM (active) | – | – | – | inactive | inactive | inactive | – | inactive | inactive | inactive | –
9 | O=C(CS)Nc1ccccc1 | – | – | inactive | – | – | – | – | – | inactive | inactive | inactive | inactive | inactive | inactive | inactive | –
10 | C1CCCC1.C1CCCC1.[Cl][V][Cl] | – | – | inactive | – | 40.3 µM (active) | – | – | – | inactive | inactive | inactive | – | inactive | inactive | inactive | –
11 | CN1CCN(CCCN2c3ccccc3Sc3ccc(Cl)cc32)CC1 | 33.8 µM (active) | 43.7 µM (active) | – | – | 38.3 µM (active) | 43.3 µM (active) | 34.4 µM (active) | 43.7 µM (active) | – | – | inactive | – | – | – | – | 34.7 µM (active)
12 | CC[C@@H](CO)NCCN[C@@H](CC)CO | – | – | inactive | – | – | – | – | – | inactive | inactive | inactive | inactive | inactive | inactive | inactive | –
13 | CCCC(CCC)C(=O)OC1C[C@H]2CC[C@@H](C1)[N+]2(C)C (stereo partly drawn) | – | – | inactive | – | – | – | – | – | inactive | inactive | inactive | inactive | inactive | inactive | inactive | –
14 | CCn1cc(C(=O)O)c(=O)c2cc(F)c(N3CCNC(C)C3)c(F)c21 (stereo not drawn) | – | – | inactive | – | – | – | – | – | inactive | inactive | inactive | inactive | inactive | inactive | inactive | –
15 | CC(C)(O)c1ccccc1CC[C@@H](SCC1(CC(=O)O)CC1)c1cccc(/C=C/c2ccc3ccc(Cl)cc3n2)c1 | 18.2 µM (active) | – | – | 33.8 µM (active) | 15.1 µM (active) | 17.6 µM (active) | 14.5 µM (active) | 18.8 µM (active) | – | inactive | – | – | – | – | – | 19.4 µM (active)
16 | CCCCCCCCCOC(=O)c1ccc(O)cc1 | 53.3 µM (active) | 80.5 µM (active) | inactive | – | 23 µM (active) | – | – | 39.3 µM (active) | – | – | inactive | – | inactive | inactive | – | –
17 | COc1cccc2c1C(=O)c1c(O)c3c(c(O)c1C2=O)C[C@@](O)(C(=O)CO)C[C@@H]3O[C@H]1C[C@H](N)[C@H](O[C@@H]2CCCCO2)[C@H](C)O1 | 7.4 µM (active) | 6.79 µM (active) | – | 7.49 µM (active) | 7.64 µM (active) | 7.29 µM (active) | – | 7.58 µM (active) | – | – | – | – | – | inactive | – | 7.5 µM (active)
18 | CCOc1ccc2nc3cc(N)ccc3c(N)c2c1 | – | 30.3 µM (active) | inactive | 36.4 µM (active) | – | 43.5 µM (active) | – | 32.4 µM (active) | inactive | – | – | inactive | – | inactive | – | –
19 | CCCCCC[C@@H](CCC)C(=O)O | – | – | inactive | – | – | – | – | – | inactive | inactive | inactive | inactive | inactive | inactive | inactive | –
20 | [O]=[Bi] | – | – | inactive | – | – | – | – | – | inactive | inactive | inactive | inactive | inactive | inactive | inactive | –
21 | CO[C@H]1C[C@H](O[C@H]2[C@H](C)O[C@@H](O[C@@H]3/C(C)=C/C[C@@H]4C[C@@H](C[C@]5(C=C[C@H](C)[C@@H](C6CCCCC6)O5)O4)OC(=O)[C@@H]4C=C(C)[C@@H](O)[C@H]5OC/C(=C\C=C\[C@@H]3C)[C@]54O)C[C@@H]2OC)O[C@@H](C)[C@@H]1O | 5.93 µM (active) | – | – | 15.8 µM (active) | 5.07 µM (active) | 7.81 µM (active) | 6.84 µM (active) | – | – | inactive | – | – | – | – | inactive | 9.45 µM (active)

Reference: PubChem BioAssay (EPA / NIEHS)
